Giardia FBPA inh = qHTS Assay for Inhibitors of Fructose-1,6-bisphosphate Aldolase from Giardia Lamblia; purified Giardia FBPA; Potency, µM (series often up to 59.6 µM), inactives show top-dose activity, negative = inhibition, most hits filed as inhibitors; hit rate 0.71% among 290,000; AID 2451, 2010; note: % is set by controls: 0 for no effect and ±100 for the full control effect; nearly all actives have a fitted effect of over 55% in size
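Giardia FBPA (40 nM reagent) was preincubated 10 min at RT with compound (up to 57.5 uM final), then substrate plus GAPDH/TPI/NAD/arsenate coupling system with diaphorase/resazurin was added; resorufin fluorescence (525/598 nm) was read after 20 min.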
NS1 function inh = qHTS Assay for Inhibitors of Influenza NS1 Protein Function | Potency, µM (top dose mostly 46.1 µM), for the others: top-dose activity, positive = more growth | hit rate 0.4% among 270,000 | AID 2326, 2010; calls by dose curve; note: actives are rising curves; nearly all actives have a fitted effect of over 50% in size
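S. cerevisiae expressing influenza A NS1, grown in glucose, washed, then diluted 1:100 into pH 6.0 -URA galactose medium with 23 nl compound. Growth recovery read as OD600; NS1-free strain serves as control.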
AmpC no deterg = qHTS Inhibitors of AmpC Beta-Lactamase (assay without detergent); P00811; AmpC nitrocefin hydrolysis, absorbance 480 nm, 0.0001% Triton; Potency, µM (highest dose often 57.1 µM), for the others: at the highest dose activity change, negative = inhibition, hits mostly inhibitors; hit rate 0.52% among 330,000;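 note: plate controls were no compound for no effect and no enzyme for full effect; nearly all actives have a fitted effect of over 20% in size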
Target sequence (P00811 whole entry, looked up): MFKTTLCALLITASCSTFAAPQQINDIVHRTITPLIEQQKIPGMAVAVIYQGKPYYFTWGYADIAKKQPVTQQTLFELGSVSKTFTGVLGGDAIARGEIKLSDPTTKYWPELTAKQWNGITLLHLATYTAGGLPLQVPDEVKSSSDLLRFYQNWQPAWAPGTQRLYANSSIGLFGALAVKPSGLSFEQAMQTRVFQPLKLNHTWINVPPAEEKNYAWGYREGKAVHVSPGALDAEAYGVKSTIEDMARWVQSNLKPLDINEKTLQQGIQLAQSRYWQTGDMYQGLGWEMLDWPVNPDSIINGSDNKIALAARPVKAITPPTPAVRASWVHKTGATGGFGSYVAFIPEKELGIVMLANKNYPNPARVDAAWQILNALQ
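20 mM phosphate pH 7.0 + 0.01% (detergent screen) or 0.0001% Triton X-100; 5.3 nM AmpC reagent; cpd preinc 15 min RT; nitrocefin (800 uM stock) to start; A480 q20 s × 4 min; Activity was normalised to no-enzyme and no-compound control wells.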
SARS PLpro yeast = qHTS of Yeast-based Assay for SARS-CoV PLP; hit rate 0.19% among 330,000; AID 485353, 2010; Potency, µM (top dose mostly 32.9 µM), for inactives: at the top dose activity, positive = growth rescue, hits mostly activators; S. cerevisiae expressing SARS-CoV PLpro, growth rescue; calls by dose curve; note: 0% is about no effect; nearly all actives have a fitted effect of over 55% in size
AmpC inh detg = qHTS Inhibitors of AmpC Beta-Lactamase (assay with detergent) | P00811 | AmpC hydrolysis of nitrocefin, absorbance 480 nm, 0.01% Triton | Potency, µM (top dose mostly 114 µM), inactives show top-dose activity change, negative = inhibition, actives largely listed as inhibitors | hit rate 0.041% among 370,000 | AID 485294, 2010;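 note: 0% = no-compound wells and -100% = no-enzyme wells; nearly all actives have a fitted effect of over 25% in size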
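AmpC (5.3 nM in the dispensed reagent) in 20 mM phosphate pH 7.0 with 0.01% (detergent screen) or 0.0001% Triton X-100 was preincubated with compounds for 15 min at room temperature. Nitrocefin was then added from an 800 uM solution, and hydrolysis was followed at 480 nm.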
Numbers without * were called inactive; ? = inconclusive; · = not tested or not shown; [ ] = dose if it differs, or a comment. An excerpt weighted towards active compounds, which were near 1.4% of everything screened. Unless noted, calls come from the whole dose curve; as a rule, active = well fitted curve in the direction sought with a large enough effect; inconclusive = small, poorly fitted or top-dose-only effect, or another doubt; inactive = no such curve, though single readings can be large; an effect the other way counts as inactive or inconclusive. Potency is the fitted concentration of half-maximal effect.

SMILES	Giardia FBPA inh	NS1 function inh	AmpC no deterg	SARS PLpro yeast	AmpC inh detg
C1CCC(NC2=NCCC2)CC1	?	2%	-20%	-9%	-9%
CC(C)c1ccc(C2C3CSCC=C3C(C#N)=C(N)C2(C#N)C#N)cc1 (stereo not given)	?	5%	-49%	-33%	-1%
CC(=O)c1cccc(NC(=O)C2=CC(c3ccc4c(c3)OCO4)=NS(=O)(=O)N2C)c1	·	9%	10µM*	-5%	-5%
COc1cccc(/C=N/NC(=O)c2ccccc2)c1OS(=O)(=O)c1ccccc1	0%	7%	32µM*	2%	-7%
COc1ccc(Cl)cc1NC(=O)c1c(NCc2ccc(C)o2)sc2c1CCCC2	·	·	·	·	-7%
COc1cc(/C=N/NC(=O)CN(CCc2ccccc2)S(=O)(=O)c2ccc(NC(C)=O)cc2)cc(OC)c1OC	0%	26%	147%	-1%	-1%
COc1ccc(N=C(N(C)C)P(=O)(N(C)C)N(C)C)cc1	13%	3%	28µM*	2%	?
N#Cc1c(N2CCN(C(=O)c3ccccc3)CC2)nc(-c2ccccc2)c2c1CCCC2	1%	17%	14%	2%	-1%
O=C(N/N=C\c1c(O)ccc2ccccc12)c1ccc(S(=O)(=O)N2CCCCC2)cc1	0%	25%	-27%	4µM*	-16%
Cc1nnc(-c2cccc(Br)c2)c2cn(-c3ccccc3)nc12	-2%	?	-18%	3%	-11%
CS(=O)c1ccccc1COC(=O)Nc1ccc(Cl)cc1 (stereo not given)	2%	5%	6.3µM*	1%	5%
COc1ccc2c(c1)C1(Nc3ccccc3-c3nc4ccccc4n31)C(=O)N2 (stereo not given)	2%	-41%	20µM*	27%	-10%
COc1ccc(C2CC(=O)N3CN(c4ccc(C)c(Cl)c4)CSC3=C2C#N)cc1 (stereo not given)	?	-42%	-48%	4%	?
CCCn1c(SCN2C(=O)c3ccccc3C2=O)nc2cc(Cl)ccc2c1=O	1%	4%	-24%	-16%	?
OCCCN=C1CCCc2c1[nH]c1ccc(Cl)cc21	-2%	-37%	10%	-2%	-11%
CCN(CC(=O)Nc1c(F)cccc1F)C(=O)/C=C/c1ccc(S(=O)(=O)N2CCCCCC2)cc1	·	·	25%	1%	0%
Cc1ccc(NC2Sc3ccccc3NC2=O)cc1Cl (stereo not given)	-6%	5%	-38%	-3%	12%
O=C(O)C1CC(=O)N(c2ccc(F)cc2)C1 (stereo not given)	3%	?	-8%	1%	-2%
COc1ccccc1N1CCN(C(=O)C(F)F)CC1	1%	-6%	-38%	-1%	-6%
O=C(COC(=O)c1ccccc1Nc1ccccc1)Nc1ccccc1	-3%	-5%	7.1µM*	11%	?
O=C(CCCSc1ccccc1)Nc1nc(-c2ccco2)c(-c2ccco2)s1	-9%	23%	28µM*	-4%	-5%
Cc1ccc(C2(C)NC(=O)N(CC(=O)c3ccc(Cl)s3)C2=O)cc1 (stereo not given)	0%	10%	28µM*	-20%	-9%
COc1ccc(CCN2CC(C(=O)N3CCC(O)(c4ccccc4)CC3)CCC2=O)cc1 (stereo not given)	·	10%	104%	2%	2%
Cc1cc(C)nc(SCC(=O)Nc2ncc(Cc3cccc(Cl)c3)s2)n1	-4%	16%	2.8µM*	-8%	-10%
CC(=O)c1c(NC(=O)c2ccccc2)[nH]c(-c2ccccc2)nc1=S	12%	·	22µM*	7%	?
Cc1nc(-c2cccc(NC(=O)Nc3ccccc3C(F)(F)F)c2)no1	·	·	·	·	3%
CCc1ccccc1N1CSC2=C(C#N)C(c3ccccc3F)CC(=O)N2C1 (stereo not given)	6.3µM*	0.89µM*	-34%	-4%	4%
N#CCC(=O)N/N=C\c1cccc(OC/C=C/c2ccccc2)c1	·	27%	13µM*	-5%	1%

Bioassay records as filed in PubChem BioAssay.
